Test results: PubChem BioAssay (NCATS)
Inconclusive results are not listed. Unmarked numbers belong to inactive results. The source made the active and inactive calls. Calls follow the shape of the dose curve; as a rule, active = well fitted cell-killing curve with a large enough effect; inconclusive = small, poorly fitted or top-dose-only effect, or effect the other way; inactive = no such curve, though single readings can be large or run the other way.

Test: Viability qHTS for spleen associated tyrosine kinase inhibitor (SYKi) drug resistant MV4-11 cells (AID 1963824); also: nearly all actives have a fitted effect of over 35% in size
Conditions: SYKi-resistant MV4-11 viability, CellTiter-Glo, 72 h; series mostly up to 45 µM; viability, % of control: at the top concentration
How it was run: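 SYK inhibitor-resistant MV4-11 AML cells, 500 per well, added to predispensed compounds and incubated 72 hr at 37 C, 5% CO2. Viability measured by CellTiter-Glo luminescence after 10 min at room temperature.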
Potency is read from the fitted curve at half-maximal effect.

Row | Structure (SMILES) | Potency | viability, % of control
1 | CC1CCN(C(c2ccc(F)cc2)c2ccc(C(C)C(=O)O)cc2-c2ccc(C(F)(F)F)cc2)CC1 (centres undefined) | 6.51 µM (active) | 
2 | O=S(=O)(c1ccccc1)N(CC(F)(F)F)c1ccc(C(O)(C(F)(F)F)C(F)(F)F)cc1 | 8.2 µM (active) | 
3 | Cc1nc(C#Cc2ccnc(Cl)c2)c(C)n1-c1ccc(OC(F)(F)F)cc1 | 23.1 µM (active) | 
4 | N#Cc1cccnc1N1CCN(C(=O)c2cccc(Cc3n[nH]c(=O)c4ccccc34)c2)CC1 | 0.186 µM (active) | 
5 | CC(C)C(=O)OC[C@H]1O[C@H](O[C@H]2O[C@H](CO)[C@@H](O)[C@H](O)[C@H]2O)[C@H](O)[C@@H](O)[C@@H]1O |  | 109% [at 17.3 µM]
6 | CC(=O)N[C@@H](CC(C)C)C(=O)N[C@@H](CCC(=O)O)C(=O)N[C@@H](CCC(=O)O)C(=O)N[C@@H](CC(=O)O)C(=O)Nc1ccc2c(C(F)(F)F)cc(=O)oc2c1 |  | 107%
7 | CC1(C)C2CC[C@@]34CC(CC[C@H]3[C@]2(C)CC[C@@H]1O[C@@H]1O[C@H](CO)[C@@H](O)[C@H](O)[C@H]1O)[C@](C)(O)C4 (some centres undefined) |  | 67.6% [at 17.3 µM]
8 | COC1C2=C(COC2=O)C2(C)CCCC(C)(CO)C2C1OC(=O)c1ccccc1 (centres undefined) |  | 74.6% [at 17.3 µM]
9 | CC(=O)NC(CCC(=O)O)C(=O)NCCc1ccc(O)cc1 (centres undefined) |  | 85%
10 | CC(C)C(=O)O[C@@H]1[C@@H](O)[C@@H](O[C@H]2O[C@H](CO)[C@@H](O)[C@H](O)[C@H]2O)O[C@H](CO)[C@H]1O |  | 119% [at 17.3 µM]
11 | CCc1ccc(N(CC(C)C)S(=O)(=O)c2ccc(OCC3CCOCC3)c(CO)c2)cc1 | 18.6 µM (active) | 
12 | CCC(O)(C(=O)OCc1ccccc1NC(=O)CCC(=O)O)C(C)O (centres undefined) |  | 93.6%
13 | CC(C)(C)n1nc(-c2cccc3ccccc23)c2c(N)ncnc21 | 14.6 µM (active) | 
14 | C/C=C1\[C@H](O[C@@H]2O[C@H](CO)[C@@H](O)[C@H](O)[C@H]2O)OC=C2C(=O)OCCc3ccc(O)c(c3)Oc3ccc(cc3)CCOC(=O)C[C@H]21 | 3.85 µM (active) | 
15 | C/C=C(/C)C(=O)O[C@H]1[C@H](OC(=O)/C(C)=C\C)[C@@]23C(CC1(C)C)[C@]1(CCC4[C@@]5(C)CC[C@H](O[C@@H]6O[C@H](C(=O)O)[C@@H](O)[C@H](O[C@@H]7O[C@H](CO)[C@H](O)[C@H](O)[C@H]7O[C@@H]7O[C@@H](C)[C@H](O)[C@@H](O)[C@H]7O[C@@H]7OC[C@@H](O)[C@H](O)[C@H]7O)[C@H]6O[C@@H]6O[C@H](CO)[C@H](O)[C@H](O)[C@H]6O)C(C)(C)C5CC[C@@]4(C)[C@]1(C)C[C@H]2O)O[C@H]3O (some centres undefined) | 0.776 µM (active) | 
16 | CN(C)c1ccnc2sc3c(=O)n(N4CCCCCC4)cnc3c12 | 20.6 µM (active) | 
17 | Cc1occc(=O)c1O[C@@H]1O[C@H](CO[C@@H]2OC[C@](O)(CO)[C@H]2O)[C@@H](O)[C@H](O)[C@H]1O |  | 138% [at 17.3 µM]
18 | COc1cccc(CNC(=O)Nc2nc(-c3ccncc3)cs2)c1 | 18.4 µM (active) | 
19 | NS(=O)(=O)Nc1ncnc(OCCOc2ncc(Br)cn2)c1-c1ccc(Br)cc1 | 14.6 µM (active) | 
20 | CCNCCS(=O)(=O)NC[C@@]1(c2ccccc2)SC(NC(=O)C(C)(C)C)=NN1C(=O)C(C)(C)C | 0.003 µM (active) | 

Row | Structure (SMILES) | Potency | viability, % of control
21 | Cc1cc2c(F)c(Oc3ncnn4cc(OCC(C)O)c(C)c34)ccc2[nH]1 (centres undefined) | 8.2 µM (active) | 
22 | N#Cc1ccc(COc2ccc(-c3cccc4nc(NC(=O)C5CC5)nn34)cc2)cn1 | 0.651 µM (active) | 
23 | C=C[C@H](/C=C\c1ccc(O)cc1)c1ccc(O)cc1 | 18.4 µM (active) | 
24 | CC1=CC2/C=C(\C)CCC(O)C/C=C/C(=O)OC23C(=O)NC(CC(C)C)C3C1C (centres undefined) | 10 µM (active) | 
25 | C=C1C(=O)OC2CC(C)=C(C(C)CCCOC(C)=O)C(OC(=O)CC(C)CC)C12 (centres undefined) | 2.52 µM (active) | 
26 | Cc1cc(NC(=O)c2cccc(NC(=O)/C=C/CN(C)C)c2)ccc1Nc1nccc(-c2cccnc2)n1 | 2.31 µM (active) | 
27 | OC[C@@]1(O)CO[C@H](OC[C@H]2O[C@@H](OC(CCCCc3ccc(O)cc3)CCc3ccc(O)cc3)[C@H](O)[C@@H](O)[C@@H]2O)[C@@H]1O (some centres undefined) |  | 96.1% [at 17.3 µM]
28 | C=C1C(=O)OC[C@@H]1C/C=C(\C)CC1CC(C)C(=O)O1 (some centres undefined) | 13 µM (active) | 
29 | CNS(=O)(=O)c1ccccc1Nc1nc(Nc2ccc(N3CCN(C)CC3)cc2OC)ncc1Cl | 0.0366 µM (active) | 
30 | O=C(O)Cc1cn([C@@H]2O[C@H](CO)[C@@H](O)[C@H](O)[C@H]2O[C@@H]2O[C@H](CO)[C@@H](O)[C@H](O)[C@H]2O)c2ccccc12 |  | 107% [at 17.3 µM]
31 | Cc1[nH]c2ccccc2c1C1=C(NCCc2ccc(F)cc2)C(=O)N(C)C1=O | 11.6 µM (active) | 
32 | CC1OC(OC2C(O)COC(O[C@@H]3[C@@H](O)[C@@H](O)[C@H](OC4C(OC(=O)[C@]56CCC(C)(C)CC5C5=CCC7[C@@]8(C)C[C@H](O)[C@H](OC9OC(CO)C(O)C(O)C9O)[C@@](C)(CO)C8[C@H](O)C[C@@]7(C)[C@]5(C)CC6)OCC(O)C4O)O[C@H]3C)C2O)C(O)C(O)C1O (some centres undefined) | 1.23 µM (active) | 
33 | COc1ccccc1[C@@H]1C2=C(CC(C)(C)CC2=O)Nc2n[nH]c(C(F)(F)F)c21 | 23.1 µM (active) | 
34 | COC(=O)c1ccc(=O)c2nc3/c(=C/O)c(O)cc(=O)c3[nH]c12 |  | 95.5%
35 | CO[C@@H]1[C@@H](O[C@H]2O[C@@H](C)[C@H](O[C@@H]3C[C@](C)(O)[C@H](O)[C@@H](C)O3)[C@@H](N(C)C)[C@@H]2O)[C@@H](CC=O)C[C@@H](C)[C@@H](O[C@H]2CC[C@H](N(C)C)[C@H](C)O2)/C=C/C=C/C[C@@H](C)OC(=O)C[C@H]1O | 10.3 µM (active) | 
36 | O=c1cc(-c2ccccc2)oc2ccc(O)cc12 | 14.6 µM (active) | 
37 | C[C@@H]1O[C@@H](O[C@H]2[C@H](O[C@H]3CC[C@@]4(C)C(CC[C@]5(C)C4CC=C4[C@@H]6CC(C)(C)CC[C@]6(C(=O)O)CC[C@]45C)[C@]3(C)CO)OC[C@H](O)[C@@H]2O)[C@H](O)[C@H](O[C@@H]2OC[C@@H](O)[C@H](O)[C@H]2O)[C@H]1O (some centres undefined) | 4.91 µM (active) | 
38 | Cn1cnc(-c2nccc3c(=O)[nH]c(OCCCC(F)(F)F)nc23)c1 | 9.2 µM (active) | 
39 | C=C1C(=O)OC2CC(COC(=O)C(C)C)=C(C(C)CCCOC(C)=O)[C@@H](OC(C)=O)C12 (some centres undefined) | 8.93 µM (active) | 
